According to PubChem BioAssay (EPA / NIEHS):
Calls of active or inactive are those of the source. How the source made its calls: active means hit-call score of the fitted dose curve at least 0.9, where 1 is the maximum; inactive means score below 0.9.

Assays:
Details in all cases: mRNA level, 48 h; actives raise or lower the signal
[1] = read-out: Pro-epidermal growth factor (Homo sapiens) (UniProt P01133); test: LTEA_HepaRG_EGF: Life Technologies and Expression Analysis (LTEA) Assay for Epidermal growth factor (EGF) using HepaRG (AID 2283489)
Outline: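 EGF expression changes in human HepaRG cells are scored by bidirectional fitting relative to 0.5% DMSO controls. Chemicals are tested at eight half-log concentrations up to 100 uM for 48 h in serum-free induction medium.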

[2] = read-out: Early growth response protein 1 (EGR1) transcription factor, EGR1 (gene 1958); test: LTEA_HepaRG_EGR1: Life Technologies and Expression Analysis (LTEA) Assay for Early growth response protein 1 (EGR1) transcription factor using HepaRG (AID 2283490)
Outline: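 Differentiated human HepaRG cells in serum-free induction medium were exposed in duplicate for 48 h to eight concentrations (top 100 uM, half-log steps) in 0.5% DMSO. EGR1 mRNA was quantified by qRT-PCR, normalized to ACTB, GAPDH and POLR2A, and fitted bidirectionally versus DMSO.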

[3] = read-out: Cytochrome P450 3A7 (Homo sapiens) (UniProt P24462); test: LTEA_HepaRG_CYP3A7: Life Technologies and Expression Analysis (LTEA) Assay for CYP3A7 using HepaRG (AID 2283492)
Outline: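 Cells were thawed, plated, cultured 48 h, then treated for a further 48 h with chemicals (eight-point half-log series from 100 uM, 0.5% DMSO). RNA was isolated and CYP3A7 expression quantified by qRT-PCR normalised to ACTB, GAPDH and POLR2A.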

CYP3A5 (gene 1577) = test: LTEA_HepaRG_CYP3A5: Life Technologies and Expression Analysis (LTEA) Assay for CYP3A5 using HepaRG (AID 2283493)
Outline: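 Differentiated HepaRG cells in serum-free induction medium were dosed 48 h with test chemicals (8-point half-log series, top 100 uM, 0.5% DMSO, duplicate). CYP3A5 mRNA measured by qRT-PCR, normalized to ACTB, GAPDH, POLR2A; bidirectional fit versus DMSO.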

[4] = read-out: Fatty Acid-Binding Protein 1 (FABP1), FABP1 (gene 2168); test: LTEA_HepaRG_FABP1: Life Technologies and Expression Analysis (LTEA) Assay for Fatty Acid-Binding Protein 1 (FABP1) using HepaRG (AID 2283494)
Outline: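 Differentiated human HepaRG cells were exposed in duplicate for 48 h in serum-free induction medium to 8-point half-log concentration series topping at 100 uM in 0.5% DMSO. FABP1 mRNA measured by TaqMan qRT-PCR, normalized to ACTB/GAPDH/POLR2A; bidirectional fit versus DMSO.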

[5] = read-out: Cytochrome P450 4A22 (Homo sapiens) (UniProt Q5TCH4); test: LTEA_HepaRG_CYP4A22: Life Technologies and Expression Analysis (LTEA) Assay for Cytochrome P450 4A22 (CYP4A22) using HepaRG (AID 2283495)
Outline: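 Cryopreserved HepaRG cells, plated and cultured 48 h, then switched to serum-free induction medium and treated 48 h (duplicates, up to 100 uM, half-log steps, 0.5% DMSO). Expression change of CYP4A22 was fitted bidirectionally against vehicle.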

[6] = read-out: Cytochrome P450 7A1 (Homo sapiens) (UniProt P22680); test: LTEA_HepaRG_CYP7A1: Life Technologies and Expression Analysis (LTEA) Assay for Cytochrome P450 7A1 (CYP7A1) using HepaRG (AID 2283496)
Outline: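 Gene expression endpoint in human HepaRG liver cells treated for 48 h with test chemicals (up to 100 uM, 0.5% DMSO). Values come from bidirectional concentration-response fitting versus DMSO.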

[7] = read-out: Glutathione S-Transferase (GSTA2), GSTA2 (gene 2939); test: LTEA_HepaRG_GSTA2: Life Technologies and Expression Analysis (LTEA) Assay for Glutathione S-Transferase (GSTA2) using HepaRG (AID 2283497)
Outline: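 Human HepaRG cells, plated 48 h, then exposed in serum-free induction medium for 48 h to eight half-log concentrations up to 100 uM in 0.5% DMSO, duplicate. GSTA2 mRNA by qRT-PCR, normalized to ACTB/GAPDH/POLR2A; bidirectional fit versus DMSO.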

[8] = read-out: Ezrin (EZR), EZR (gene 7430); test: LTEA_HepaRG_EZR: Life Technologies and Expression Analysis (LTEA) Assay for Ezrin (EZR) using HepaRG (AID 2283491)
Outline: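 EZR transcript levels came from Fluidigm qRT-PCR and were normalized to three housekeeping genes after 48 h chemical exposure of HepaRG cells. Dosing used an 8-point half-log series with a 100 uM top concentration in 0.5% DMSO, tested in duplicate; both directions were fitted versus vehicle.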

[9] = read-out: Glutamate-cysteine ligase catalytic (GCLC), GCLC (gene 2729); test: LTEA_HepaRG_GCLC: Life Technologies and Expression Analysis (LTEA) Assay for Glutamate-cysteine ligase catalytic (GCLC) using HepaRG (AID 2283498)
Outline: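 Differentiated human HepaRG cells, plated 48 h then switched to serum-free induction medium, were exposed in duplicate for 48 h to 8 half-log concentrations topping at 100 uM in 0.5% DMSO. GCLC mRNA was quantified by qRT-PCR against ACTB, GAPDH and POLR2A.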

Measured: AC50

Sequence of Cytochrome P450 3A7 (Homo sapiens) (P24462 whole entry, looked up): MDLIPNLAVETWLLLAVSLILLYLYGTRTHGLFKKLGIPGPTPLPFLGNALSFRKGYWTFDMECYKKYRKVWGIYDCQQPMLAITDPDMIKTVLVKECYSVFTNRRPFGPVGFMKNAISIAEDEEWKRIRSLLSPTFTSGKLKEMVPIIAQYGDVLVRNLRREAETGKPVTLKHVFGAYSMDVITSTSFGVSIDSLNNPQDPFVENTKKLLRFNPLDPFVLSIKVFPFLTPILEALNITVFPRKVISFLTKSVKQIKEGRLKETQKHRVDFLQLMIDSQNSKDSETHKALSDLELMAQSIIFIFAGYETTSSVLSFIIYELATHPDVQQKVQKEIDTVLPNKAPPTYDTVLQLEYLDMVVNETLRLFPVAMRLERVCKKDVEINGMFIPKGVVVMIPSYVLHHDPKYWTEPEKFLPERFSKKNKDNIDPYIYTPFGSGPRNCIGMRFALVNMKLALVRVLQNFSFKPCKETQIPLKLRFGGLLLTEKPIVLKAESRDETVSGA

CCOS(=O)(=O)OCC
not listed: [8] | [9]
inactive: all other assays above

CCCN(CCC)c1c([N+](=O)[O-])cc(C(C)C)cc1[N+](=O)[O-]
active: [1] 29 µM | [4] 9.92 µM | [6] 50 µM
inactive: all other assays above

CCC(C)(C)c1ccc(O)cc1
not listed: [9]
inactive: all other assays above

Cc1ccc(N)cc1N
active: [6] 18 µM
not listed: [8] | [9]
inactive: all other assays above

CCOC(=O)c1ccccc1C(=O)OCC
not listed: [8] | [9]
inactive: all other assays above

ClC(Cl)c1ccccc1
not listed: [8] | [9]
inactive: all other assays above

CC(C)(C)OOC(C)(C)C
not listed: [8] | [9]
inactive: all other assays above

c1ccc2c(c1)Nc1ccccc1S2
active: [4] 50 µM | [6] 20.2 µM
not listed: [8] | [9]
inactive: all other assays above

CCCCc1ccccc1
not listed: [8] | [9]
inactive: all other assays above

CCOP(=S)(OCC)SCSCC
not listed: [8] | [9]
inactive: all other assays above

CCCCN(CCCC)N=O
not listed: [8] | [9]
inactive: all other assays above

CCC1(c2ccccc2)C(=O)N=C(O)NC1=O (stereo not drawn)
active: [3] 41.3 µM
not listed: [8] | [9]
inactive: all other assays above

ClC1=C(Cl)C2(Cl)C3C(Cl)C(Cl)CC3C1(Cl)C2(Cl)Cl (stereo not drawn)
inactive: [2] | [3] | CYP3A5 (gene 1577) | [7]
active: [1] 18.4 µM | [4] 12.5 µM | [5] 26.2 µM | [6] 10.4 µM

CCNc1nc(Cl)nc(NC(C)(C)C)n1
active: [4] 28.7 µM | [5] 11 µM
not listed: [8] | [9]
inactive: all other assays above

O=[N+]([O-])c1ccc(Cl)c(Cl)c1
not listed: [8] | [9]
inactive: all other assays above

Nc1cc2c3c(c1)C(c1ccccc1)=N[C@@H](NC(=O)c1cccnc1)C(=O)N3CC2
active: [3] 5.11 µM | [4] 50 µM | [5] 10.9 µM
not listed: [8] | [9]
inactive: all other assays above

O=C(O)C1C(C(=O)O)C2(Cl)C(Cl)=C(Cl)C1(Cl)C2(Cl)Cl (stereo not drawn)
not listed: [8] | [9]
inactive: all other assays above

c1nc[nH]n1
active: [2] 0.109 µM
not listed: [8] | [9]
inactive: all other assays above

Cc1ccc([N+](=O)[O-])cc1C
not listed: [8] | [9]
inactive: all other assays above

CCN(CC)c1ccccc1
not listed: [8] | [9]
inactive: all other assays above

CC(C)(C)c1ccc(O)cc1
inactive: [1] | [2] | [8] | [4] | [7]
